Reference: PubChem BioAssay AID1159580 (chemical genetic matrix, 2015)
Several values for one entry are separate records, joined by “and”; a condition that tells them apart may be missing. Equal values may be shown once. Out of some 5,500 compounds screened, about 2,000 (36%) were called active. Not shown: some 18% with an inconclusive outcome. Cut-off read from the data, not from the text of the source: active = normalized growth mostly below about 0.91 (no sharp cut-off); inconclusive = no clear call, values can overlap the other calls; inactive = mostly above about 0.92. The list shows a part of the results.

Assay: chemical genetic growth profiling, strain panel (AID 1159580);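 note: tested at 20 µM; growth read once vehicle control cultures reached saturation at 30 °C; 1 = growth at the plate median or of vehicle wells; lower values mean less growth of the strain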
Conditions: S. cerevisiae deletion strains, growth OD

Measured: normalized growth

CC(=O)O[C@@H]1CC2C(C)(C)C(=O)C=C[C@]2(C)C2CC[C@@]3(C)[C@H](c4ccoc4)OC(=O)[C@H]4O[C@]43[C@@]21C (stereo partly drawn)
inactive: locus YAL021C, strain ccr4, active compounds read low 1.03 | locus YAL026C, strain drs2, active compounds read low 0.99 | locus YAL030W, strain snc1, active compounds read low 0.997 | locus YBL061C, strain skt5, active compounds read low 1.01 | locus YBR009C, strain hhf1, active compounds read low 0.981 | locus YBR021W, strain FUR4, active compounds read low 0.983 | locus YBR023C, strain chs3, active compounds read low 1.01 | locus YBR171W, strain sec66, active compounds read low 0.982 | locus YBR229C, strain ROT2, active compounds read low 0.997 | locus YBR231C, strain swc5, active compounds read low 1 | locus YBR279W, strain paf1, active compounds read low 1.01 | locus YCL011C, strain gbp2, active compounds read low 0.994 | locus YCL016C, strain dcc1, active compounds read low 1.02 | locus YCL029C, strain bik1, active compounds read low 0.999 | locus YCL061C, strain MRC1, active compounds read low 0.972 | locus YCL069W, strain vba3, active compounds read low 0.968 | locus YCR088W, strain abp1, active compounds read low 0.98 | locus YDL005C, strain med2, active compounds read low 0.981 | locus YDL035C, strain GPR1, active compounds read low 1 | locus YDL040C, strain nat1, active compounds read low 0.998 | locus YDL074C, strain BRE1, active compounds read low 0.988 | locus YDL101C, strain DUN1, active compounds read low 1.01 | locus YDL134C, strain PPH21, active compounds read low 0.997 | locus YDL185W, strain tfp1, active compounds read low 1.01 | locus YDL192W, strain arf1, active compounds read low 0.991 | locus YDR001C, strain nth1, active compounds read low 0.972 | locus YDR069C, strain doa4, active compounds read low 1 | locus YDR101C, strain arx1, active compounds read low 0.984 | locus YDR137W, strain rgp1, active compounds read low 0.95 | locus YDR159W, strain sac3, active compounds read low 0.949 | locus YDR162C, strain NBP2, active compounds read low 0.996 | locus YDR195W, strain ref2 1.02 | locus YDR297W, strain sur2, active compounds read low 1.01 | locus YDR318W, strain mcm21, active compounds read low 0.994 | locus YDR334W, strain swr1, active compounds read low 1.02 | locus YDR335W, strain msn5, active compounds read low 1.02 | locus YDR388W, active compounds read low 0.994 | locus YDR392W, strain spt3, active compounds read low 0.831 | locus YDR502C, strain sam2, active compounds read low 0.981 | locus YEL003W, strain gim4, active compounds read low 0.95 | locus YEL037C, strain rad23, active compounds read low 0.973 | locus YEL061C, strain CIN8 (second series), active compounds read low 0.973 | locus YEL061C, strain CIN8, active compounds read low 0.996 | locus YER015W, strain faa2, active compounds read low 1.01 | locus YER016W, strain bim1, active compounds read low 1 | locus YER110C, active compounds read low 0.997 | locus YER111C, strain swi4, active compounds read low 0.985 | locus YER155C, strain BEM2 (second series), active compounds read low 1 | locus YER155C, strain BEM2, active compounds read low 1 | locus YER167W, strain BCK2, active compounds read low 1.01 | locus YFR010W, strain ubp6, active compounds read low 0.966 | locus YGL078C, strain dbp3, active compounds read low 0.994 | locus YGL086W, strain mad1, active compounds read low 1.01 | locus YGL167C, strain pmr1, active compounds read low 1 | locus YGL173C, strain kem1, active compounds read low 0.976 | locus YGL227W, strain vid30, active compounds read low 0.961 | locus YGL240W, strain doc1, active compounds read low 1.01 | locus YGL248W, strain PDE1, active compounds read low 1 | locus YGL253W, strain hxk2, active compounds read low 1.02 | locus YGR078C, strain PAC10, active compounds read low 1.01 | locus YGR135W, strain pre9, active compounds read low 0.998 | locus YGR252W, strain gcn5, active compounds read low 0.993 | locus YHR013C, strain ard1, active compounds read low 0.987 | locus YHR027C, strain rpn1, active compounds read low 1.01 | locus YHR030C, strain SLT2, active compounds read low 1.01 | locus YHR079C, strain IRE1 (second series), active compounds read low 0.988 | locus YHR079C, strain IRE1, active compounds read low 0.994 | locus YHR094C, strain hxt1, active compounds read low 0.993 | locus YHR129C, strain ARP1, active compounds read low 1 | locus YHR142W, strain chs7, active compounds read low 0.987 | locus YHR200W, strain rpn10, active compounds read low 0.997 | locus YIL066C, strain RNR3, active compounds read low 1 | locus YIL073C, strain SPO22, active compounds read low 0.969 | locus YIL125W, strain kgd1, active compounds read low 0.994 | locus YIR030C, strain dcg1, active compounds read low 0.989 | locus YJL092W, strain hpr5, active compounds read low 0.992 | locus YJL095W, strain BCK1 (second series), active compounds read low 1.02 | locus YJL095W, strain BCK1, active compounds read low 0.983 and 0.999 | locus YJL115W, strain asf1, active compounds read low 0.987 | locus YJL129C, strain trk1, active compounds read low 0.928 | locus YJL134W, strain LCB3, active compounds read low 1.01 | locus YJL154C, strain vps35, active compounds read low 0.971 | locus YJL164C, strain tpk1, active compounds read low 0.995 | locus YJL166W, strain qcr8, active compounds read low 1 | locus YJL168C, strain set2, active compounds read low 0.987 | locus YJL187C, strain SWE1 (second series), active compounds read low 1.01 | locus YJL187C, strain SWE1, active compounds read low 1.01 | locus YJR043C, strain POL32, active compounds read low 1.01
